# Source: publication PMC7862700, “An all-to-all approach to the identification of sequence-specific readers for epigenetic DNA modifications on cytosine”
# Tests used:
# Assay in all cases: DAPPL (digital affinity profiling via proximity ligation, sequencing); 10 mM Tris-HCl pH 7.5, 50 mM NaCl, 1 mM DTT, 4% glycerol, room temperature, 30 min; GST-TFs on glutathione beads, 16-mer random dsDNA library, 0.1% formaldehyde crosslink after washing; high values mean tight binding
# FEV = target: T1, FEV (Homo sapiens, UniProt Q99581 1-238); conditions: protein: recombinant; tags: N-terminal GST; dsDNA, one strand shown
# T1 sequence: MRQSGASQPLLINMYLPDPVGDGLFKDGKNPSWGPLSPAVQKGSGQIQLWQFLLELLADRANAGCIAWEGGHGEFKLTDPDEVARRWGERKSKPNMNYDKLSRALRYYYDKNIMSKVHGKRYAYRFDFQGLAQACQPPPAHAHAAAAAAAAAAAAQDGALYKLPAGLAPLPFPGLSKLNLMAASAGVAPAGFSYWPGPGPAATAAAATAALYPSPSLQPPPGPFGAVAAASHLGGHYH
# Outline: (§1)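 Binding signal is each hexamer's read frequency for a factor divided by its frequency in the tag-only sample. The factors were GST-fused human transcription factors from yeast, captured on glutathione beads, DNA-barcoded and pooled with that sample. Pools were incubated with 200 nmole of a random double-stranded 16-mer DNA library in Tris/NaCl/DTT/glycerol buffer at room temperature for 30 min, then washed, crosslinked with 0.1% formaldehyde, proximity-ligated with BsaI/T4 ligase (1 h, 37 °C), PCR-amplified and sequenced on an Illumina NextSeq500.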
# ETV5 = ETV5 (Homo sapiens, UniProt P41161 1-510); conditions: protein: recombinant; tags: N-terminal GST; dsDNA, one strand shown
# Outline: as §1
# HSF1 = HSF1 (Homo sapiens, UniProt Q00613 1-529); conditions: protein: recombinant; tags: N-terminal GST; chain copies: 3; dsDNA, one strand shown
# Outline: as §1
# SPIC = target: T2, SPIC (Homo sapiens, UniProt Q8N5J4 1-248); conditions: protein: recombinant; tags: N-terminal GST; dsDNA, one strand shown
# T2 sequence: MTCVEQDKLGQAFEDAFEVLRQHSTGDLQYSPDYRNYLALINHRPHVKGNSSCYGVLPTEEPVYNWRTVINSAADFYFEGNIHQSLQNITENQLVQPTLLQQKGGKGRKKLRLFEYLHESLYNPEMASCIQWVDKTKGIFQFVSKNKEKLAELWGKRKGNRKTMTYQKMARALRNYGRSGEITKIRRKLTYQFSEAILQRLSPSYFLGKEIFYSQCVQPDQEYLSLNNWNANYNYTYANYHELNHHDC
# Outline: as §1
# ELF4 = ELF4 (Homo sapiens, UniProt Q99607 1-663); conditions: protein: recombinant; tags: N-terminal GST; dsDNA, one strand shown
# Outline: as §1
# ELK4 = target: T3, ELK4 (Homo sapiens, UniProt P28324-2 1-405); conditions: protein: recombinant; tags: N-terminal GST; dsDNA, one strand shown
# T3 sequence: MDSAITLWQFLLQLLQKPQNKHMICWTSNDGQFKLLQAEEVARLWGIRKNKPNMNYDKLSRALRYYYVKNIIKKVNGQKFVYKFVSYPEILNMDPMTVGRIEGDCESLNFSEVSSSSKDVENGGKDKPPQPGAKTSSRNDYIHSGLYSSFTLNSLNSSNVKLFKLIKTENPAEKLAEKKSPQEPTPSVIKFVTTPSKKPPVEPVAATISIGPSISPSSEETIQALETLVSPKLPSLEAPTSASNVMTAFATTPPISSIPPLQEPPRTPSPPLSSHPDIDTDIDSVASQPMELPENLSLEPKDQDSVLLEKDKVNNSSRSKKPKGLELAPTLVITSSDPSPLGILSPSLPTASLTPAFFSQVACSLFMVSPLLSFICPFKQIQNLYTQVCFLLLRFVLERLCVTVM
# Outline: as §1
# ETV2 = target: T4, ETV2 (Homo sapiens, UniProt O00321 1-342); conditions: protein: recombinant; tags: N-terminal GST; dsDNA, one strand shown
# T4 sequence: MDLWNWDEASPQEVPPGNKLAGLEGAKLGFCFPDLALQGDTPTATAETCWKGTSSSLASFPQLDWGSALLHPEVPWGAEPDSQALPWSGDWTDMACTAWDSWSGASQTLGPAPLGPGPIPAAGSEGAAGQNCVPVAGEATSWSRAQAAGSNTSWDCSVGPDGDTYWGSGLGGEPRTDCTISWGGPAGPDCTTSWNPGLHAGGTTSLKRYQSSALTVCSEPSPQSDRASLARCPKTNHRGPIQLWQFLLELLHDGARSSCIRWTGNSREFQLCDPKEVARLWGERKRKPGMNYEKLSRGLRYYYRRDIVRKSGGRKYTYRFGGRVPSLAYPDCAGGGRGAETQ
# Outline: as §1
# ELF3 = target: T5, ELF3 (Homo sapiens, UniProt P78545 1-371); conditions: protein: recombinant; tags: N-terminal GST; dsDNA, one strand shown
# T5 sequence: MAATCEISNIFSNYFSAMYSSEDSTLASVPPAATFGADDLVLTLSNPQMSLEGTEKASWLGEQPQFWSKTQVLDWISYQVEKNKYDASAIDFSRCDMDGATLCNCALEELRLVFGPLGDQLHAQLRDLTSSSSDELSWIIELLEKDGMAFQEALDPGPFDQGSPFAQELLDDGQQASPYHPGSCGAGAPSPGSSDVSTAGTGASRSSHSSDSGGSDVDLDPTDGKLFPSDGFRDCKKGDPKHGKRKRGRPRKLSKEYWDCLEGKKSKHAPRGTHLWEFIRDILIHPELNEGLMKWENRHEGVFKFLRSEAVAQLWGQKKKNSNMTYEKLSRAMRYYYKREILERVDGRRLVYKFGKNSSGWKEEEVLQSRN
# Outline: as §1
# CRX = CRX (Homo sapiens, UniProt O43186 1-299); conditions: protein: recombinant; tags: N-terminal GST; dsDNA, one strand shown
# Outline: as §1
# ETV1 = ETV1 (Homo sapiens, UniProt P50549 1-477); conditions: protein: recombinant; tags: N-terminal GST; dsDNA, one strand shown
# Outline: as §1
# ERF = target: T6, ERF (Homo sapiens, UniProt P50548 1-548); conditions: protein: recombinant; tags: N-terminal GST; dsDNA, one strand shown
# T6 sequence: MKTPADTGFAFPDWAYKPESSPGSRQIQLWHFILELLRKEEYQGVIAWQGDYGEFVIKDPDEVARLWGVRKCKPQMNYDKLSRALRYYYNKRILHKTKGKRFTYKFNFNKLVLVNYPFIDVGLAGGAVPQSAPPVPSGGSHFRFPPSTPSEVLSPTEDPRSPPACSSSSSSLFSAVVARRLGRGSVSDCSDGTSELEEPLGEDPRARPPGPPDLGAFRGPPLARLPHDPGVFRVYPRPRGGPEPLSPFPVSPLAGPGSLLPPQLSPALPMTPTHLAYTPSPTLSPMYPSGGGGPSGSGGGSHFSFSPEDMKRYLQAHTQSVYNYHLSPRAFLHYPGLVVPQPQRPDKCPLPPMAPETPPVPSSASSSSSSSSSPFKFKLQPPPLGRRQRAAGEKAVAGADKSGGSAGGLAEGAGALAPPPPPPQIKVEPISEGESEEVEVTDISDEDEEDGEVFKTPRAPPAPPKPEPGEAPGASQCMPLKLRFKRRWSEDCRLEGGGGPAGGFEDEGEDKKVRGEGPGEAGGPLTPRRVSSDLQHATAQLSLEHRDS
# Outline: as §1
# ETV3L = target: T7, ETV3L (Homo sapiens, UniProt Q6ZN32 1-361); conditions: protein: recombinant; tags: N-terminal GST; dsDNA, one strand shown
# T7 sequence: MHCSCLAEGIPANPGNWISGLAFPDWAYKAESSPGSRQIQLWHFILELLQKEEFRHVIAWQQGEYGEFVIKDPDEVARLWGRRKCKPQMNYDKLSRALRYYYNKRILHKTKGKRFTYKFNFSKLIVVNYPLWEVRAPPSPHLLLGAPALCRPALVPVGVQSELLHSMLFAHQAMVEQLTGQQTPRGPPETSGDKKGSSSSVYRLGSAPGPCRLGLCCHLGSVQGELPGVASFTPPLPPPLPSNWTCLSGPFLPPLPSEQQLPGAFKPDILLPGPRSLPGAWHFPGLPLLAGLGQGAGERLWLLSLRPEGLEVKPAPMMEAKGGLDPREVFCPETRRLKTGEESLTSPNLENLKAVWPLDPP
# Outline: as §1
# ETS2 = target: T8, ETS2 (Homo sapiens, UniProt P15036 1-469); conditions: protein: recombinant; tags: N-terminal GST; dsDNA, one strand shown
# T8 sequence: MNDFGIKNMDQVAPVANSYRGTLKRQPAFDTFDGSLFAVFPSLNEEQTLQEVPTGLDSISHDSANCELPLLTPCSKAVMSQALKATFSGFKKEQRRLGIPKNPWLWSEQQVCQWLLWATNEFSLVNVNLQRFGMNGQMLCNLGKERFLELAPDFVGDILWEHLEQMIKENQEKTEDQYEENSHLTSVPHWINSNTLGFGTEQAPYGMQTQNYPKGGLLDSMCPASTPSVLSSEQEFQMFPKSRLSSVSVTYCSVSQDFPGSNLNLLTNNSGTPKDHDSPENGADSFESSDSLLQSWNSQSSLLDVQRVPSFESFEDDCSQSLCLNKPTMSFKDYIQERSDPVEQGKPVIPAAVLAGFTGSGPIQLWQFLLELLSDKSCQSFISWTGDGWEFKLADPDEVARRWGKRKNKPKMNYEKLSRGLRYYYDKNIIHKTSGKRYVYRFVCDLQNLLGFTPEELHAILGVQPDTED
# Outline: as §1
# SPDEF = target: T9, SPDEF (Homo sapiens, UniProt O95238 1-335); conditions: protein: recombinant; tags: N-terminal GST; dsDNA, one strand shown
# T9 sequence: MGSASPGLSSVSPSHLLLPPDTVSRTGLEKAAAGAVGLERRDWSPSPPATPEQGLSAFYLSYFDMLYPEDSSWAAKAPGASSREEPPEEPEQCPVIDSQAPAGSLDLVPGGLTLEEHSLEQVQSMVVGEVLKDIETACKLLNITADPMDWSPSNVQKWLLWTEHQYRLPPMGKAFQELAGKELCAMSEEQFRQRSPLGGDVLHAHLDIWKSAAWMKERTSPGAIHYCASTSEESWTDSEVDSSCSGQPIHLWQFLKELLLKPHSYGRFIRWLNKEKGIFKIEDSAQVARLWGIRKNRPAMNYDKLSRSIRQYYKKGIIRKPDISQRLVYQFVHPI
# Outline: as §1
# ETV7 = target: T10, ETV7 (Homo sapiens, UniProt Q9Y603 1-341); conditions: protein: recombinant; tags: N-terminal GST; dsDNA, one strand shown
# T10 sequence: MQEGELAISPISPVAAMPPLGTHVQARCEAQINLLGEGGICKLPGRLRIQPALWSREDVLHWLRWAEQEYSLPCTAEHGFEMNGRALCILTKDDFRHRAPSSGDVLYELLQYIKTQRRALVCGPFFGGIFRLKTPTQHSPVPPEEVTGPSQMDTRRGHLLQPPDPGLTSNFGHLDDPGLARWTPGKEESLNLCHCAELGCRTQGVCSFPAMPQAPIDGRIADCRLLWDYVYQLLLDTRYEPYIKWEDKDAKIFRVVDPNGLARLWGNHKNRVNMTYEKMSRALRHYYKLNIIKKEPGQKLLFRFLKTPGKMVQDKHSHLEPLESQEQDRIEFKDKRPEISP
# Outline: as §1
# ELF5 = target: T11, ELF5 (Homo sapiens, UniProt Q9UKW6-2 1-255); conditions: protein: recombinant; tags: N-terminal GST; dsDNA, one strand shown
# T11 sequence: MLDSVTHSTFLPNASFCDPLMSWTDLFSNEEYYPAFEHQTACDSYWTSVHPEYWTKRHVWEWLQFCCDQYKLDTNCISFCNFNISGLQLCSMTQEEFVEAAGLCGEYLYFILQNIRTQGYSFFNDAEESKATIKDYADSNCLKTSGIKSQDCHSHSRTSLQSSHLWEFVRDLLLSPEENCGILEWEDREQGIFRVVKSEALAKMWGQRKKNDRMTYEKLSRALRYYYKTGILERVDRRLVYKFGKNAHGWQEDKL
# Outline: as §1
# ETV3 = target: T12, ETV3 (Homo sapiens, UniProt P41162-2 1-143); conditions: protein: recombinant; tags: N-terminal GST; dsDNA, one strand shown
# T12 sequence: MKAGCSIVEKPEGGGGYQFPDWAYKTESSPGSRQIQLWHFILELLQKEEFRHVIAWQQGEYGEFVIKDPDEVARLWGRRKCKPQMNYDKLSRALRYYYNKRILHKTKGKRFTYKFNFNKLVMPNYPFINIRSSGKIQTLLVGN
# Outline: as §1
# ETV6 = ETV6 (Homo sapiens, UniProt P41212 1-452); conditions: protein: recombinant; tags: N-terminal GST; dsDNA, one strand shown
# Outline: as §1
# Sequence of HSF1 (Q00613 whole entry): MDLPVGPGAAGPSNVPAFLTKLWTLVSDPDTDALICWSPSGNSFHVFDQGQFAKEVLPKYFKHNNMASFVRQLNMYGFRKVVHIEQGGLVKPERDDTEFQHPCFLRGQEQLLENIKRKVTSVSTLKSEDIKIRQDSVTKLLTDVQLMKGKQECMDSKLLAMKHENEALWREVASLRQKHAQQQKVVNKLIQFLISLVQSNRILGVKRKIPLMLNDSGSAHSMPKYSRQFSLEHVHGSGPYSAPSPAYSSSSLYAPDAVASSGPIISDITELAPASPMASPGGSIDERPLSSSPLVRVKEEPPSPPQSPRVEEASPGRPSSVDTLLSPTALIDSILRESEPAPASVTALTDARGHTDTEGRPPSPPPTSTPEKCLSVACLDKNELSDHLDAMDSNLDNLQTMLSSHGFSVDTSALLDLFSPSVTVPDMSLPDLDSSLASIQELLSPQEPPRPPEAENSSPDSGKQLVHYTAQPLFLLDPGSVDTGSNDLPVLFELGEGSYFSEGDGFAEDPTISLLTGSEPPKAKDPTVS
# Sequence of ELF4 (Q99607 whole entry): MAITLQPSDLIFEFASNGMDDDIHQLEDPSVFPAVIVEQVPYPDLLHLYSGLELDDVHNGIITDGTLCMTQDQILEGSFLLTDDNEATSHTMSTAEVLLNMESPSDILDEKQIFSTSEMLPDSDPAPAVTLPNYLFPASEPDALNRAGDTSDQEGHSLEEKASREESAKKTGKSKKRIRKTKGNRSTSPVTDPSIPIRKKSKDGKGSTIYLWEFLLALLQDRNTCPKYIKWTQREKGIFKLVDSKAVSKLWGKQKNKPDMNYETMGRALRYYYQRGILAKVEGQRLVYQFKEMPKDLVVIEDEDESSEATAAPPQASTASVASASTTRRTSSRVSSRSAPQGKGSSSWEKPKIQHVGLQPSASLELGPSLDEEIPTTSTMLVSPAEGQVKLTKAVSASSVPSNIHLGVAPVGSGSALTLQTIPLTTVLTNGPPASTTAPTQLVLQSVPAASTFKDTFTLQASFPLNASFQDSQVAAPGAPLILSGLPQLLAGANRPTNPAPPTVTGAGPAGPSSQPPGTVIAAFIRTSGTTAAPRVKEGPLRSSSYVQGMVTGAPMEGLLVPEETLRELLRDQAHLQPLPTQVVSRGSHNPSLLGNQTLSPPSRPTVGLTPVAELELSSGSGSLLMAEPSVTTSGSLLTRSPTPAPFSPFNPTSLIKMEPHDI
# Sequence of ETV6 (P41212 whole entry): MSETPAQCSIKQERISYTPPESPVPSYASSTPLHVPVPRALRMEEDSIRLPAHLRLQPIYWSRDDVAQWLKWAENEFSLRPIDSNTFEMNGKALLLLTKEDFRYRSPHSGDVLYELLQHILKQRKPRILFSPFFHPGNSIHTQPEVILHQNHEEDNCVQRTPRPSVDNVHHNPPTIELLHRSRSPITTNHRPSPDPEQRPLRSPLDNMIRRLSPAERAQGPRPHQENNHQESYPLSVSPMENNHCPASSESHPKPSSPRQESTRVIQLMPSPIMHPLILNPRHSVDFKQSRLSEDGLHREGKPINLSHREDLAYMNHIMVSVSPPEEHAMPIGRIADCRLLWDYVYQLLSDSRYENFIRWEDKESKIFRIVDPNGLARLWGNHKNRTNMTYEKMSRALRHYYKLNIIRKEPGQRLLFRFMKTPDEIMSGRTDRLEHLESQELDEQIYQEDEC
# Sequence of CRX (O43186 whole entry): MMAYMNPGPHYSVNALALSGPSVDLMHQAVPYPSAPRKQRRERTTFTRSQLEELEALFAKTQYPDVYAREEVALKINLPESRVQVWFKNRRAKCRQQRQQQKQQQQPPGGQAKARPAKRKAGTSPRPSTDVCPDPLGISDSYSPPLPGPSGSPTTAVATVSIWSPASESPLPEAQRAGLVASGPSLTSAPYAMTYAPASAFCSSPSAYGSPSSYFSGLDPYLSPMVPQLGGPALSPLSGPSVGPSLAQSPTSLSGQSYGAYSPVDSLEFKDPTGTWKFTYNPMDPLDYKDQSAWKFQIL
# Sequence of ETV5 (P41161 whole entry): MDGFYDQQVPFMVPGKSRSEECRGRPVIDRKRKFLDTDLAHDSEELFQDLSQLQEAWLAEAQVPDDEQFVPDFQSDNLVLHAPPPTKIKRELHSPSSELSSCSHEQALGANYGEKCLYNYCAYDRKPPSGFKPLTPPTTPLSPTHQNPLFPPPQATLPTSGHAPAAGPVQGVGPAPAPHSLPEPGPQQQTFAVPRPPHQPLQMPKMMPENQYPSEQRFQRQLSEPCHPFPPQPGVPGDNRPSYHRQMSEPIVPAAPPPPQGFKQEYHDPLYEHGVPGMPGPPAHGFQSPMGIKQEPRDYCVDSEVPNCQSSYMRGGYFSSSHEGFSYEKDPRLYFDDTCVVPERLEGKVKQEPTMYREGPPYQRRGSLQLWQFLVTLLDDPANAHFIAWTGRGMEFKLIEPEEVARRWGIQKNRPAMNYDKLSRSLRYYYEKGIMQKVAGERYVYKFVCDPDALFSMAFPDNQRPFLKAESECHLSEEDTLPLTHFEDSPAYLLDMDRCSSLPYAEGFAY
# Sequence of ETV1 (P50549 whole entry): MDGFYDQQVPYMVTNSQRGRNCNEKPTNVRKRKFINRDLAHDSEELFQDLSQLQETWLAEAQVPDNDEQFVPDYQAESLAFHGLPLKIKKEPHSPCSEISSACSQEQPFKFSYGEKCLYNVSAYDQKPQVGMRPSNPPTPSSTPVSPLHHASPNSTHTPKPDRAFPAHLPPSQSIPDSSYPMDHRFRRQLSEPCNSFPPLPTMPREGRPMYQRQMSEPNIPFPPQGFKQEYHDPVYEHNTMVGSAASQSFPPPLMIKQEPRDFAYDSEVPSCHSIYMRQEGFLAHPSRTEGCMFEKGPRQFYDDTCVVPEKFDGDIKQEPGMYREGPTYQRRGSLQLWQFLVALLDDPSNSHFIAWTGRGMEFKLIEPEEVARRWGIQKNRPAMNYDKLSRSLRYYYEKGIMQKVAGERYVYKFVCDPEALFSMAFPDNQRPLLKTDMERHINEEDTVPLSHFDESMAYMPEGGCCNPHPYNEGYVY
sequence,measurement,setting,value
TATCAG,binding signal,FEV,"1.07 fold enrichment (6-mer frequency, TF over GST control)"
same,binding signal,ETV5,"1.14 fold enrichment (6-mer frequency, TF over GST control)"
same,binding signal,HSF1,"1.11 fold enrichment (6-mer frequency, TF over GST control)"
same,binding signal,SPIC,"1.03 fold enrichment (6-mer frequency, TF over GST control)"
same,binding signal,ELF4,"1.18 fold enrichment (6-mer frequency, TF over GST control)"
same,binding signal,ELK4,"1.35 fold enrichment (6-mer frequency, TF over GST control)"
same,binding signal,ETV2,"1.01 fold enrichment (6-mer frequency, TF over GST control)"
same,binding signal,ELF3,"1.09 fold enrichment (6-mer frequency, TF over GST control)"
same,binding signal,CRX,"1.47 fold enrichment (6-mer frequency, TF over GST control)"
same,binding signal,ETV1,"1.14 fold enrichment (6-mer frequency, TF over GST control)"
same,binding signal,ERF,"1.13 fold enrichment (6-mer frequency, TF over GST control)"
same,binding signal,ETV3L,"1.11 fold enrichment (6-mer frequency, TF over GST control)"
same,binding signal,ETS2,"1.15 fold enrichment (6-mer frequency, TF over GST control)"
same,binding signal,SPDEF,"1.26 fold enrichment (6-mer frequency, TF over GST control)"
same,binding signal,ETV7,"1.07 fold enrichment (6-mer frequency, TF over GST control)"
same,binding signal,ELF5,"1.06 fold enrichment (6-mer frequency, TF over GST control)"
same,binding signal,ETV3,"1.12 fold enrichment (6-mer frequency, TF over GST control)"
same,binding signal,ETV6,"1.12 fold enrichment (6-mer frequency, TF over GST control)"
